Assay outcomes deposited in PubChem by National Center for Advancing Translational Sciences (NCATS).
Lassa entry inh: inhibitors of Lassa virus binding or cell entry; Lassa virus pseudotype entry inhibition, cell reporter; Potency, µM (titrated, usually from 37.9 µM), for inactives: at the highest dose activity change, negative = inhibition, actives largely listed as inhibitors; 1.2% of 300,000 active; calls by dose curve; tested in HEK293 cells; also: potency is read from the fitted curve at half-maximal effect; nearly all actives have a fitted effect of over 50% in size
Marburg entry inh: Marburg virus entry inhibition. Marburg virus pseudotyped entry inhibition, cell reporter. Potency, µM (series often up to 37.8 µM), for the others: at the top dose activity change, negative = inhibition, actives largely listed as inhibitors. 1.8% of 300,000 active; calls by dose curve; tested in HEK293 cells; also: potency is read from the fitted curve at half-maximal effect
HCMV inh: blocks human cytomegalovirus replication | HFF cells, HCMV-luciferase reporter, 72 h; stronger effect = lower value | activity change, negative = inhibition, % at 57.5 µM | 4.5% of 410,000 active | AID 1259415; in the data active = activity change below about -60%; inconclusive = no clear call, values can overlap the other calls; inactive = above about -39%
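Inhibition of viral replication was scored as loss of reporter luminescence in HFFs infected with HCMV-luciferase (MOI 1 PFU/cell) for 72 h; compounds tested at 2 doses, normalized to buffer and Salinomycin controls.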
Vaccinia mCherry: inhibitors of vaccinia virus infection (mCherry reporter signal). Potency, µM (top dose mostly 36.5 µM), for the others: at the highest dose activity change, negative = inhibition, actives largely listed as inhibitors. Vaccinia virus mCherry reporter infection, fluorescence. 0.63% of 310,000 active; calls by dose curve; tested in A549 cells; also: potency is read from the fitted curve at half-maximal effect; nearly all actives have a fitted effect of over 35% in size
Vaccinia Venus: vaccinia inhibition (Venus reporter) | Vaccinia virus Venus reporter expression, fluorescence | 0.46% of 330,000 active | Potency, µM (series often up to 36.5 µM), for inactives: at the top dose activity change, negative = inhibition, hits mostly inhibitors; calls by dose curve; tested in A549 cells; also: potency is read from the fitted curve at half-maximal effect; nearly all actives have a fitted effect of over 30% in size
FMDV antiviral: foot and mouth disease virus antiviral activity | 1.2% of 410,000 active | AID 1159524 | Potency, µM (doses to about 57.9 µM), for inactives: top-dose activity change, negative = inhibition, hits mostly inhibitors | FMDV antiviral cell-based qHTS; calls by dose curve; tested in HEK293T cells; also: read-out not given here; potency is read from the fitted curve at half-maximal effect; nearly all actives have a fitted effect of over 45% in size
Starred values were filed as active, the others as inactive; i = inactive; ? = inconclusive; . = no result shown; [ ] = another dose, or the depositor's remark. A selection: hits, their analogues and other compounds. The true share with any hit is near 6.5%. % is scaled to controls: 0 for no effect and ±100 for the full control effect.

SMILES	Lassa entry inh	Marburg entry inh	HCMV inh	Vaccinia mCherry	Vaccinia Venus	FMDV antiviral
CCc1c(C)sc2c1CCN(C(=O)Nc1cc(OC)c(OC)c(OC)c1)C2c1ccccc1 (stereo not given)	-4.0%[46.1 µM]	.	-5.7	-27.5%	?	-11.5%
O=C(CCCc1nc(-c2ccc(Cl)cc2)no1)Nc1cccnc1	?	-49.4%	-71.8*	.	.	?
O=C(c1ccccc1)c1ccc(C(=O)N2CCN(c3ccccc3O)CC2)cc1	.	.	-64.8*	-13.6%	-6.6%	?
NC(=O)c1nsc(C(=O)N(c2ccccc2F)C(C(=O)NCc2ccc(F)cc2)c2ccc(O)cc2)c1N (stereo not given)	?	?	-102.4*	-29.4%	-12.4%	-12.6%
COc1ccc2c(c1)[C@@H](NC(=O)c1c(C)noc1C)[C@H](C)[C@@H](c1ccccc1)N2Cc1cccc(F)c1	.	.	-4.1	.	.	.
COc1cccc(/C(O)=C2\C(=O)C(=O)N(c3ccccn3)C2c2ccccc2OC)c1 (stereo not given)	5.2%	0.8%	14.8	-23.4%	-10.2%	8.7%
CC(C)Nc1nc2c(S(=O)(=O)c3cccc(Cl)c3)nnn2c2ccsc12	1.7%[46.1 µM]	.	33.4	-2.7%	-20.3%	-19.1%
Cc1ccc2nc(-c3ccc(NS(C)(=O)=O)cc3)cc(-c3ccccc3)c2c1	-17.9%	-15.5%	-10.0	.	.	-26.5%
COC(=O)CC/C(C)=N\Nc1ccc([N+](=O)[O-])cc1[N+](=O)[O-]	6.1%	?	-103.1*	.	.	-20.1%
CCOC(=O)c1c2c3c(cccc3n(C)c1=O)C(=O)c1ccccc1-2	-18.6%[46.1 µM]	?	-3.0	-11.8%	11.5%	-12.1%
CCOC(=O)c1cnc(Nc2nc3ccccc3o2)nc1CSC(=S)N(CC)CC	?	0.6%	-64.2*	?	?	1.9%
COc1cc(OC)c(OC)cc1/C=c1\[nH]c(=O)/c(=C/c2cc(OC)c(OC)cc2OC)[nH]c1=O	.	.	.	-11.2%	-17.6%	.
CCNC(=O)CN(c1ccc(Cl)cc1)S(=O)(=O)c1ccccc1	?	1.16µM*	44.7	.	.	-22.0%
CC(=O)c1ccc(N2CCN(C(=O)Nc3ccc(C(C)C)cc3)CC2)cc1	?	3.16µM*	-82.3*	?	-27.9%	14.1µM*
CCN(CC)CCNC(=O)c1ccc2c(=O)n3nc(Nc4ccccc4)sc3nc2c1	14.7%[46.1 µM]	.	-90.5*	-10.7%	-14.6%	-7.7%
COc1ccc(OC)c(N(CC(=O)NCc2ccccc2)S(=O)(=O)c2ccccc2)c1	-4.4%[46.1 µM]	?	4.7	-0.3%	-0.2%	27.5%
OC(COCC1COc2ccccc2O1)CN1CCN(c2ccccn2)CC1 (stereo not given)	-11.7%[46.1 µM]	-5.0%[46.1 µM]	-65.7*	?	9.8%	-4.6%
COc1ccc([N+](=O)[O-])cc1Nc1c2ccccc2nc2ccccc12	.	.	?	.	.	31.6µM*
CC1CCC(Nc2nc3c(-c4ccc(Cl)cc4)nnn3c3ccccc23)CC1 (stereo not given)	?	-0.5%[46.1 µM]	27.7	6.2%	6.7%	-11.2%
CCC(=O)N(CCC(Cc1ccccc1)c1ccc2c(c1)OCO2)Cc1ccccc1F (stereo not given)	?	12.6µM*	-25.1	?	?	?
COc1cccc(NC(=O)C(Nc2ccccc2)c2ccccc2F)c1 (stereo not given)	.	.	-67.2*	.	.	.
CCOC(=O)c1oc2ccc(S(=O)(=O)Nc3ccc4c(c3)n(C)c(=O)n4C)cc2c1C	-26.6%	?	-64.9*	i	0.0%	.
CC(C)(C)n1nnnc1C(c1cccs1)N(Cc1ccccc1)Cc1cccnc1 (stereo not given)	3.4%	-6.7%	-39.2	-0.5%[1.46 µM]	-19.0%	?
CCOC(=O)c1ccccc1NC(=O)N1CCc2c(sc(C)c2CC)C1c1ccccc1 (stereo not given)	23.1%[46.1 µM]	.	-6.6	-15.5%	-4.0%	-18.5%
COc1ccccc1Nc1nn2c(=O)c3ccc(C(=O)NCc4ccc(F)cc4)cc3nc2s1	?	.	-90.2*	12.6µM*	?	?
SMILES	Lassa entry inh	Marburg entry inh	HCMV inh	Vaccinia mCherry	Vaccinia Venus	FMDV antiviral
CCC1C/C(=C\c2cccnc2)C(=O)/C(=C/c2cccnc2)C1 (stereo not given)	4.47µM*	5.8µM*	-98.3*	?	?	3.55µM*
COc1ccc(NC(=O)NC(=O)c2ccccc2)cc1	.	.	33.9	.	.	80.4%
CN(C)CCCCOc1ccccc1-c1ccccc1	?	13µM*	9.5	.	.	10.3%
Cc1cc(/C=N/n2cnnc2)c(C)n1-c1ccc(OCc2ccc(Cl)cc2)cc1	?	?	-91.5*	?	-22.6%	?
Cc1ccccc1NC(=O)c1c2c(nc3ccccc13)CCC2	15.0%	10.4%[46.1 µM]	-70.9*	5.8%	-7.5%	-14.6%
COc1ccc2cc(CN(C(=O)c3cc(C)nn3C)C3CC3)c(-c3ccc(Cl)cc3)nc2c1	.	.	.	i	-15.1%	-18.9%
Cc1cccc(NC(=O)Nc2ccc([N+](=O)[O-])cc2)n1	.	.	-62.3*	.	.	29.1%
CCN(CC)S(=O)(=O)c1cccc(C(=O)N/N=C(\C)c2ccc(O)cc2O)c1	?	7.94µM*	-94.7*	?	?	-6.6%
Cc1ccc(S(=O)(=O)N/N=C\c2cc([N+](=O)[O-])ccc2Cl)cc1	?	?	-89.9*	-8.6%	-18.0%	.
CCOC(=O)C1=C(C)N=C2SC=C(C)N2C1c1ccc(OC)cc1 (stereo not given)	?	5.01µM*	0.9	i	-15.5%	-4.9%
COc1ccccc1NC(=O)c1ccccc1Nc1ccccc1	-15.4%	-6.2%	-22.5	-6.1%	-18.7%	-16.3%
COc1ccc(C(=O)Nc2ccc(S(=O)(=O)N(Cc3ccccc3)c3ccccc3)cc2)cc1	-26.6%[46.1 µM]	?	?	?	?	?
COc1ccc([C@H]2CC(=O)C=C(c3ccc(Oc4ccccc4)cc3)C2)cc1OC	.	.	-63.9*	?	?	?
O=C(O)CCCC(=O)OCCCCc1cccs1	7.9%	2.4%	-21.6	.	.	6.3%
NC(=O)c1ccc[n+]([C@@H]2OC(COP(=O)([O-])OP(=O)(O)OCC3OC(n4cnc5c(N)ncnc54)C(OP(=O)(O)O)C3O)C(O)C2O)c1 (stereo not given in full)	.	.	.	-5.4%	8.1%	4.8%
CCC(=NCCc1c(C)[nH]c2ccc(OC(F)(F)F)cc12)C1=C(O)CC(c2ccccc2)CC1=O (stereo not given)	?	?	-23.2	?	?	?
CN(CC(=O)Nc1cccc(F)c1)C(=O)Cn1c(=O)oc2ccccc21	.	.	-9.6	.	.	-14.3%
COc1ccc([C@H]2CC(=O)C=C(c3ccccc3)C2)cc1OC	.	.	8.3	-28.0%	-23.9%	-22.3%
COc1ccc(Nc2c3c(nc4ccccc24)CCC3)cc1	?	8.91µM*	-94.0*	?	?	?
Cc1ccc(CNS(=O)(=O)c2ccc3c(c2)n(C)c(=O)n3C)cc1	?	?	-66.0*	-26.6%	-0.4%	-22.5%
COc1ccc(C(CC(=O)Nc2cccc(C)c2C)N2Cc3ccccc3C2=O)cc1 (stereo not given)	-13.1%[46.1 µM]	.	-36.2	-15.4%	-13.0%	38.7%
COc1ccc(C=C2C=C(C(C)(C)C)C(=O)C(C(C)(C)C)=C2)cc1OC	13.8%[46.1 µM]	?	-98.6*	-13.7%	-23.0%	22.4µM*
